Wee1 degr inh: Wee1 degradation inhibitors, primary screen, cell-based, HeLa, Wee1K328M-luciferase, luminescence. HeLa Luc-Wee1K328M stability; 100% = proteasome inhibitor MG132 effect. reporter increase, % at 5 µM. Wee1-like protein kinase (Homo sapiens), P30291. 220,000 compounds, 1.2% hits;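 active = activation above the mean of all tested compounds plus 3 SD, set per screening run, cut at about 8.8% in these data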;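 note: cells exposed to compound for 20 h before luminescence read; 0% = DMSO alone and 100% = MG132 at 30 µM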
Target sequence (P30291 whole entry K328M): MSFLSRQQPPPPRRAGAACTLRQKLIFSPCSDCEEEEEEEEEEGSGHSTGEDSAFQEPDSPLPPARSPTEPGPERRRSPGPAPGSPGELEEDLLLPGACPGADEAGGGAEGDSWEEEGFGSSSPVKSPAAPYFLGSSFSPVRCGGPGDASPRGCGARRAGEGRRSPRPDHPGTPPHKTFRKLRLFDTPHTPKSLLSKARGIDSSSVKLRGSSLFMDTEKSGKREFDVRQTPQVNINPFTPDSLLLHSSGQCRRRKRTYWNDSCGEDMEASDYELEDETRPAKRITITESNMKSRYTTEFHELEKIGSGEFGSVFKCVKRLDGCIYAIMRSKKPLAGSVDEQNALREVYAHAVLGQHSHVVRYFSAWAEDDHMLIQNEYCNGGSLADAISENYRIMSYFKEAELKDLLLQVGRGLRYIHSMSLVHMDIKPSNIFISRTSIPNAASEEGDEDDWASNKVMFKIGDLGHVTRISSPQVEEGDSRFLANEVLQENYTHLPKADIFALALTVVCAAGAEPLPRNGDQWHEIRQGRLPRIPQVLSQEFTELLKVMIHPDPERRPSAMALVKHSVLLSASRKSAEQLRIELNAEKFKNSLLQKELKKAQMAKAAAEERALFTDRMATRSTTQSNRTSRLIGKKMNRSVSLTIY
hgDAF12 agonist: H. glycines DAF-12 receptor agonists, primary screen, cell-based, luminescence, HEK293, GAL4 fusion, UAS-luciferase | AID 687014, 2013 | Nuclear hormone receptor DAF-12 (Heterodera glycines), GAL4 fusion | 370,000 compounds, 1.8% hits | HEK293 GAL4-hgDAF12 UAS-luciferase reporter, agonist luminescence; normalized to butyrate control | activation, % at 6.8 µM;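 active = activation above a cutoff set at the mean of all screened compounds plus 3 SD, cut at about 10% in these data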;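 note: 0% = DMSO wells and 100% = sodium butyrate wells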
DAX1 inh-1: DAX1 (NR0B1) inhibitors on StAR promoter, primary screen, cell-based, luminescence, SF-1 (NR5A1), full-length DAX-1. HEK293T StAR-luciferase reporter, SF-1/DAX-1 repression relief. inhibition, % at 6.8 µM. 370,000 compounds, 1.1% hits. AID 652010, 2013;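 active = inhibition above the mean over all tested compounds plus 3 SD, cut at about 3.6% in these data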;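 note: 0% = DAX-1 cells with DMSO and 100% = cells lacking DAX-1 with DMSO; higher inhibition means more luminescence from relief of DAX-1 repression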
DAX1 inh-2: DAX1 (NR0B1) inhibitors, primary screen, cell-based, HEK293, Gal4-DAX1, luciferase luminescence; HEK293 Gal4-DAX1 luciferase reporter; AID 504766, 2011; inhibition, % at 6.75 µM; Nuclear receptor subfamily 0 group B member 1 (Homo sapiens), P51843; 340,000 compounds, 0.99% hits;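 active = inhibition above the mean over all tested compounds plus 3 SD, cut at about 4.2% in these data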;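 note: 0% = DAX1-transfected cells with DMSO and 100% = empty-vector control cells with DMSO; inhibition shows as a rise in luminescence from relieved DAX1 repression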
hcDAF12 agonist: H. contortus DAF-12 nuclear receptor activators, primary screen, cell-based, luminescence, HEK293, lit1-tk-luc reporter. activation, % at 6.8 µM. AID 652067, 2013. HEK293 hcDAF-12 lit1-tk-luc reporter; 0% DMSO, 100% Δ7-dafachronic acid. 370,000 compounds, 1.4% hits;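 active = activation above the mean of all tested compounds plus 3 SD, cut at about 5.5% in these data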;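 note: 100% = response to 3 µM Δ7-dafachronic acid high control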
ssDAF-12 act: S. stercoralis DAF-12 nuclear receptor activators, primary screen, cell-based, luminescence, HEK293, GRIP1 co-expression, lit1-tk-luc; 370,000 compounds, 1% hits; HEK293 ssDAF-12/GRIP1 lit1-tk-luc reporter; % of 3 µM dafachronic acid response; Nuclear hormone receptor DAF-12 (Strongyloides stercoralis); activation, % at 6.8 µM;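 active = activation above the mean over all tested compounds plus 3 SD, cut at about 0.9% in these data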;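 note: 0% = DMSO-only wells and 100% = 3 µM delta7-dafachronic acid wells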
Wee1 stab conf: Wee1 degradation inhibitors, confirmation, cell-based, HeLa, Wee1K328M-luciferase, luminescence, triplicate | shares compounds with Wee1 degr inh | HeLa Luc-Wee1K328M degradation; vehicle 0%, proteasome-blocked wells 100% | 1,100 compounds, 4% hits | activation, % at 5 µM; in the data active = activation above about 8.9%
* hit, by the source's call; / = no result given. Rows were chosen to be rich in hits. Some 4.6% of all compounds tested hit in one or more screens of this group.

SMILES | Wee1 degr inh | hgDAF12 agonist | DAX1 inh-1 | DAX1 inh-2 | hcDAF12 agonist | ssDAF-12 act | Wee1 stab conf
O=C(Nc1ccn(CCCN2CCC(N3CCOCC3)CC2)c(=O)n1)OCc1ccccc1 | / | -2 | -1 | 2 | 0 | -1 | /
Cc1nc(C(F)(F)F)ccc1C(=O)N1CCC1(C)C(=O)Nc1ccc2c(c1)OCO2 (configuration not stated) | / | -4 | -1 | / | -1 | -1 | /
COc1ccc(Cn2c(NC(=O)c3ccccc3)nc(Cc3ccccc3)c2-c2ccccc2)c(OC)c1 | / | 2 | -1 | / | 1 | -1 | /
CNCC(O)COc1cccc(OC)c1 (configuration not stated) | 11* | 0 | 0 | 0 | -2 | -2 | -2
COc1ccc(/C=C/C(=O)NC(=S)NNC(=O)c2cccnc2)cc1 | 17* | 2 | 1 | -1 | 4 | -1 | -2
CC1CCN(CC(O)COc2cccc(F)c2)CC1 (configuration not stated) | 14* | 6 | 0 | 2 | 0 | -1 | 1
Cc1ccc2c3c(c(SCC(=O)Nc4nonc4C)nc2c1)CCCC3 | 13* | 11* | 0 | 1 | -1 | -1 | 2
Cc1ccc(Cl)cc1N1CCN(C(=O)C2CCC(=O)N(C3CCCCCC3)C2)CC1 (configuration not stated) | / | -2 | -2 | 1 | 1 | -1 | /
O=C(NCCCn1ccnc1)c1cc2ccccc2oc1=O | 13* | 0 | 1 | 1 | 2 | -1 | 2
COc1cccc(C(=O)Nc2ccc(-c3nc4ccccc4o3)c(O)c2)c1 | 12* | 0 | -1 | -2 | -3 | -1 | 2
CCN1CCN(c2ccc(S(=O)(=O)N3CCOCC3)cc2NC(=O)/C=C/c2ccc([N+](=O)[O-])cc2)CC1 | / | 4 | -4 | -1 | -1 | -1 | /
CC(C)(C)c1ccc(OCc2ccc(C(=O)N3CCOCC3)o2)cc1 | 13* | -3 | 0 | -1 | 0 | -1 | 1
COc1ccc(OCCC(=O)N2CCOCC2)cc1 | 12* | -3 | 1 | 0 | 0 | -1 | 1
COCCOc1cnn(-c2cc(Oc3ccc(C)cc3)ncn2)c(=O)c1Cl | 12* | 1 | 2 | -1 | 0 | -1 | 4
Cc1ccc(-n2c(=S)[nH]c3nc4c(cc3c2=O)COC(C)(C)C4)cc1 | -2 | 2 | 0 | -1 | 3 | -1 | /
COC(=O)c1ccccc1NN=Nc1ccccc1[N+](=O)[O-] | / | 0 | -1 | 0 | 4 | -1 | /
COC(=O)c1ccccc1NC(=O)c1c(Br)cnn1C | -1 | 2 | 0 | 1 | 1 | -1 | /
CCC(O)(CC)C(=O)N=Nc1c(O)[nH]c2ccccc12 | 11* | 0 | 0 | 0 | 1 | -1 | 2
CCCN(C)C1CN(Cc2cn(CCCC(=O)OC)nn2)S(=O)(=O)C1 (configuration not stated) | / | 1 | 2 | / | 2 | 0 | /
COc1ccc(-c2cc(=O)oc3cc(OCC(C)=O)ccc23)cc1 | 17* | -3 | 0 | -1 | -3 | -1 | 1
CCOc1ccccc1NC(=S)NCc1ccco1 | 12* | -3 | -1 | 1 | -1 | -1 | -1
CC(/C=C/C=C/c1ccccc1)=N/NC(=O)c1ccc2c(c1)OCCO2 | 11* | 4 | 1 | 0 | 3 | 1.2* | 3
